Laboratory results reported in PubChem BioAssay (Tox21).
Results filed as inconclusive are left out. A call without a number means that no potency is given here. Calls of active or inactive are those of the source. Unless noted, calls come from the whole dose curve; as a rule, active = well fitted curve in the direction sought with a large enough effect in the repeat runs; inconclusive = weak or mixed curves; inactive = no such curve, though single readings can be large; an effect the other way counts as inactive or inconclusive.

How the values were obtained:
[1] = qHTS assay to identify small molecule antagonists of the estrogen related receptor (ERR) signaling pathway from Tox21 library - cell viability counter screen (AID 1224834); note: nearly all actives have a fitted effect of over 30% in size; note: potency is the fitted concentration of half-maximal effect
Procedure, shortened: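 Seeded ERR cells were rested 6 h at 37 C/5% CO2 before compounds, positive and negative controls or DMSO were added. Incubation continued for 17.5 h, and viability was then quantified by CellTiter-Fluor fluorescence.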

[2] = molecular target: Luciferin 4-monooxygenase (Photinus pyralis) (UniProt P08659); experiment: qHTS assay to identify small molecule inhibitors of firefly luciferase (AID 1224835); note: series mostly up to about 120 µM; nearly all actives have a fitted effect of over 25% in size
Procedure, shortened: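 Inhibition of purified Photinus luciferase is measured by luminescence. Substrate levels (D-luciferin, ATP) sit at their KM values. Each compound is tested in a concentration series.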

[3] = qHTS assay to identify small molecule agonists of the constitutive androstane receptor (CAR) signaling pathway - cell viability counter screen (AID 1224836); note: series mostly up to about 92 µM; nearly all actives have a fitted effect of over 45% in size
Procedure, shortened: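 Cell viability multiplexed with the CAR agonist screen: CellTiter-Fluor fluorescence after 23 hr at 37 C. HepG2-CYP2B6-hCAR cells got compounds at 15 concentrations with PK11195 at 0.75 uM final.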

[4] = qHTS assay to identify small molecule antagonists of the constitutive androstane receptor (CAR) signaling pathway - cell viability counter screen (AID 1224837); note: nearly all actives have a fitted effect of over 45% in size; note: potency is the fitted concentration of half-maximal effect
Procedure, shortened: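 To flag cytotoxic false antagonists, HepG2 hCAR/CYP2B6-2.2kb cells were treated 23 hr with 15-concentration compound series and 50 nM CITCO at 37 C/5% CO2; CellTiter-Fluor fluorescence was the measured end point.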

[5] = molecular target: Nuclear receptor subfamily 1 group I member 3 (Homo sapiens) (UniProt Q14994); experiment: qHTS assay to identify small molecule agonists of the constitutive androstane receptor (CAR) signaling pathway (AID 1224839); note: nearly all actives have a fitted effect of over 15% in size; note: potency is the fitted concentration of half-maximal effect;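 for activation: HepG2 cells stably carrying human CAR and a CYP2B6 luciferase reporter; series mostly up to about 92 µM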
Procedure, shortened: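 Luminescent ONE-Glo read-out after 24 hr, 37 C exposure of double-stable HepG2-CYP2B6-hCAR reporter cells to a 15-point compound series, in the presence of 0.75 uM PK11195 (final).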

[6] = qHTS assay to identify small molecule antagonists of the estrogen related receptor signaling pathway with the pleiotropic PPARgamma coactivator (PGC) from Tox21 10K library - cell viability counter screen (AID 1224840; active = well fitted cell-killing curve with a large enough effect in the repeat runs, not every such curve was filed as active; note: nearly all actives have a fitted effect of over 40% in size; note: potency is the fitted concentration of half-maximal effect)
Procedure, shortened: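 Seeded PGC/ERR cells (2,000/well, 6 h, 37 C/5% CO2) get compound by pin tool; 17.5 h incubation at 37 C; CellTiter-Fluor added, 30 min, fluorescence measured.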

[7] = molecular target: Thyrotropin receptor (Homo sapiens) (UniProt P16473); experiment: qHTS assay to identify small molecule agonists of the thyroid stimulating hormone receptor (TSHR) signaling pathway (AID 1224843; calls by dose curve; note: nearly all actives have a fitted effect of over 45% in size; note: potency is the fitted concentration of half-maximal effect)
Procedure, shortened: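 Agonist activity read as cAMP rise via d2/cryptate HTRF competition, 1 h room-temperature detection, in HEK293 cells expressing TSHR. Fifteen-point titrations, each run in triplicate, with a 30 min room-temperature incubation beforehand.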

[8] = qHTS assay to identify small molecule agonists of H2AX (AID 1224845; active = well fitted activation curve with a large enough effect in the signal ratio in the repeat runs, not every such curve was filed as active; the % refers to the signal ratio; note: potency is the fitted concentration of half-maximal effect)
Procedure, shortened: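 Phospho-H2AX Ser139 measured by HTRF (ex 320 nm; em 665 and 620 nm) after 24 hr antibody incubation. Compounds, 15 concentrations, 0.76% DMSO, were applied to CHO-K1 cells for 3hr at 37C before lysis.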

[9] = qHTS assay to identify small molecule agonists of the retinoic acid receptor (RAR) signaling pathway (AID 1159553)
Procedure, shortened: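 6 hr compound exposure (DMSO vehicle) of overnight-plated C3RL4 RARE-luc cells at 37 C; luminescence quantified after 30 min RT with luciferase reagent.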

[10] = qHTS assay to identify small molecule antagonists of the estrogen related receptor signaling pathway with the pleiotropic PPARgamma coactivator (PGC) from Tox21 10K library (AID 1224841; call rule not given here; note: actives are mostly falling curves and most rising ones were filed inactive; nearly all actives have a fitted effect of over 50% in size; note: potency is the fitted concentration of half-maximal effect)
Procedure, shortened: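 Test chemicals dissolved in DMSO were applied to pre-incubated (6 h) PGC/ERR cells at 2,000 cells/well for an 18 h, 37 C treatment; reporter luminescence was then read using One-Glo.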

[11] = qHTS assay to identify small molecule agonists of the estrogen related receptor signaling pathway with the pleiotropic PPARgamma coactivator (PGC) from Tox21 10K library (AID 1224842); note: nearly all actives have a fitted effect of over 15% in size; note: potency is the fitted concentration of half-maximal effect
Procedure, shortened: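 Luminescence from One-Glo (30 min, room temperature) measured after PGC/ERR cells had 18 h at 37 C with pinned compound (23 nL in DMSO). Cells had been seeded at 2,000 per well and pre-incubated 6 h.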

[12] = molecular target: Nuclear receptor subfamily 1 group I member 3 (Homo sapiens) (UniProt Q14994); experiment: qHTS assay to identify small molecule antagonists of the constitutive androstane receptor (CAR) signaling pathway (AID 1224838);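 note: HepG2 cells stably expressing hCAR with CYP2B6 luciferase reporter stimulated by CITCO; nearly all actives have a fitted effect of over 40% in size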; note: potency is the fitted concentration of half-maximal effect
Procedure, shortened: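 Human hepatoma HepG2 cells expressing hCAR and a CYP2B6 promoter (2.2 kb) luciferase construct; compound titration (15 points) with 50 nM CITCO final, 24 h at 37 C/5% CO2; luminescence via ONE-Glo after 30 min at room temperature.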

[13] = qHTS assay to identify small molecule agonists of the hypoxia (HIF-1) signaling pathway - cell viability counter screen (AID 1224844; calls by dose curve; note: nearly all actives have a fitted effect of over 50% in size; note: potency is the fitted concentration of half-maximal effect)
Procedure, shortened: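 HRE-bla ME-180; 0.5% dFBS; cpd 17 h, 37C, 5% CO2; CellTiter-Glo lum., 30 min RT, post-FRET read, same wells.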

Chain of Thyrotropin receptor (Homo sapiens) (P16473 whole entry, looked up): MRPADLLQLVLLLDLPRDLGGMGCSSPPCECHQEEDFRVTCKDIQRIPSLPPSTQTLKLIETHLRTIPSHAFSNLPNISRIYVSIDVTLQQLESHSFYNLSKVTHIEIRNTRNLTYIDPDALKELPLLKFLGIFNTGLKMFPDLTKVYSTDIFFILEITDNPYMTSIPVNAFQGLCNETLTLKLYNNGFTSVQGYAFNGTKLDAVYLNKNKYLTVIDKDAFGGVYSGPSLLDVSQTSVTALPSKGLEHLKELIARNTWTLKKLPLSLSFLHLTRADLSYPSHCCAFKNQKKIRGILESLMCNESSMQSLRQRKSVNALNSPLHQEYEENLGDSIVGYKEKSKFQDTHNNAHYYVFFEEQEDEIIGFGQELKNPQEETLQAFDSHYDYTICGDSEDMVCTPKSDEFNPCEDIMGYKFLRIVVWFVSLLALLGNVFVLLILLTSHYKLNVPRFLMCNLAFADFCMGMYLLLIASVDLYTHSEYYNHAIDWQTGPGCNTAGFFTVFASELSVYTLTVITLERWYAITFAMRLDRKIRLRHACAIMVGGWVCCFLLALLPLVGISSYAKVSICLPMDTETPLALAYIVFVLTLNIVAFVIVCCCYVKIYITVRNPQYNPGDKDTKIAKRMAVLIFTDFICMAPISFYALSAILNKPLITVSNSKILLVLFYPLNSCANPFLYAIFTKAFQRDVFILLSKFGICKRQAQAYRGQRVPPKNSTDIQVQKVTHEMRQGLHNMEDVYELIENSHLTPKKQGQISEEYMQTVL
Chain of Nuclear receptor subfamily 1 group I member 3 (Homo sapiens) (Q14994 whole entry, looked up): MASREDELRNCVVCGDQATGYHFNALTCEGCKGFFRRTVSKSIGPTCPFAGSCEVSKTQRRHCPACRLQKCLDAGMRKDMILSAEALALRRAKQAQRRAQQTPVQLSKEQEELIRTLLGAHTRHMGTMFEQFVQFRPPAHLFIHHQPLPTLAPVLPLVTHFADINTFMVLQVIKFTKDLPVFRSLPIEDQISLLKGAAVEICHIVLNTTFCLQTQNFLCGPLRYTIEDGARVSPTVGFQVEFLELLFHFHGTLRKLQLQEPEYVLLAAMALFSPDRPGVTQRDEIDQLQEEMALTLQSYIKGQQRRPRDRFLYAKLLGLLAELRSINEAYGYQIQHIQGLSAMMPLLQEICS
Chain of Luciferin 4-monooxygenase (Photinus pyralis) (P08659 whole entry, looked up): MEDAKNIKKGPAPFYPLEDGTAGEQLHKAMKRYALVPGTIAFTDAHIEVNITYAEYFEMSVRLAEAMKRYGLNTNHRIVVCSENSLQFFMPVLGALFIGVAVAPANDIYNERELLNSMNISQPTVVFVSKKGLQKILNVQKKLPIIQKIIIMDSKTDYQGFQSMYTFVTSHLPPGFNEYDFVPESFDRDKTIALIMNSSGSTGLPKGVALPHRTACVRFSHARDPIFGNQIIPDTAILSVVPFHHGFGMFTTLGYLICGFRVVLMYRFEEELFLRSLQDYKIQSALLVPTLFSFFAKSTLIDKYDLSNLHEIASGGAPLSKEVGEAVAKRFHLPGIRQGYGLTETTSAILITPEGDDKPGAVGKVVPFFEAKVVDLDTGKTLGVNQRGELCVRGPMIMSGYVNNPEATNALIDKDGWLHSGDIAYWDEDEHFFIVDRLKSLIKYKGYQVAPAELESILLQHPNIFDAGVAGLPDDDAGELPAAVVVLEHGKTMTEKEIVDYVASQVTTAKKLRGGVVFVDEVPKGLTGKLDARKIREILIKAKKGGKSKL

CC1CCCNC1 (stereo not given)
Potency [1]: inactive | Potency [2]: inactive | Potency [3]: inactive | Potency [4]: inactive | Potency [5]: inactive | Potency [6]: inactive | Potency [7]: inactive | Potency [8]: inactive

Oc1c(Br)cc(Br)c2cccnc12
Potency [9]: inactive | Potency [1]: 23.7 µM (active) | Potency [2]: inactive | Potency [3]: inactive | Potency [4]: inactive | Potency [10]: inactive | Potency [11]: 29.8 µM (active) | Potency [7]: inactive | Potency [8]: 55.2 µM (active)

Nc1cc(Cl)c([N+](=O)[O-])cc1O
Potency [9]: inactive | Potency [1]: 54 µM (active) | Potency [12]: inactive | Potency [11]: inactive | Potency [7]: inactive

COC(=O)NCCC[Si](OC)(OC)OC
Potency [1]: inactive | Potency [2]: inactive | Potency [3]: inactive | Potency [4]: inactive | Potency [12]: inactive | Potency [5]: inactive | Potency [6]: inactive | Potency [10]: inactive | Potency [11]: inactive | Potency [7]: inactive

C=CC(=O)OCCC#N
Potency [9]: inactive | Potency [1]: inactive | Potency [2]: inactive | Potency [3]: inactive | Potency [4]: inactive | Potency [12]: inactive | Potency [6]: inactive | Potency [10]: inactive | Potency [7]: inactive | Potency [13]: inactive

COC(=O)C1=C(C)NC(C)=C(C(=O)OCCCN2CCC(c3ccccc3)(c3ccccc3)CC2)C1c1cccc([N+](=O)[O-])c1 (stereo not given)
Potency [9]: inactive | Potency [1]: 21.1 µM (active) | Potency [4]: 23.7 µM (active) | Potency [6]: 26.6 µM (active) | Potency [10]: 10.6 µM (active) | Potency [11]: inactive | Potency [13]: 21.3 µM (active) | Potency [8]: inactive

CCO[Si](CCCSSSSCCC[Si](OCC)(OCC)OCC)(OCC)OCC
Potency [2]: inactive | Potency [3]: inactive | Potency [4]: inactive | Potency [12]: inactive | Potency [6]: inactive | Potency [8]: inactive

Cc1occc1SSc1ccoc1C
Potency [2]: inactive | Potency [3]: inactive | Potency [4]: inactive | Potency [7]: inactive

CC(C(O)c1ccccc1)N(C)CCOC(c1ccccc1)c1ccccc1 (stereo not given)
Potency [1]: 29.8 µM (active) | Potency [2]: inactive | Potency [5]: inactive | Potency [11]: inactive | Potency [7]: inactive | Potency [13]: inactive

CCCCCCCC/C=C\CCCCCCCC(=O)N(C)CC(=O)O
Potency [3]: inactive | Potency [4]: inactive | Potency [12]: inactive | Potency [5]: inactive | Potency [10]: inactive | Potency [11]: inactive

CCc1ccc(O)c(C(C)(C)C)c1
Potency [2]: inactive | Potency [3]: inactive | Potency [4]: inactive | Potency [6]: inactive | Potency [7]: inactive | Potency [13]: inactive | Potency [8]: inactive

C=CC(=C)CCC=C(C)C
Potency [1]: inactive | Potency [2]: inactive | Potency [3]: inactive | Potency [12]: 61.1 µM (active) | Potency [5]: inactive | Potency [6]: inactive | Potency [13]: inactive

Clc1ccc(C(Cn2ccnc2)OCc2ccsc2Cl)c(Cl)c1 (stereo not given)
Potency [1]: 21.1 µM (active) | Potency [2]: inactive | Potency [12]: inactive | Potency [5]: 23.7 µM (active) | Potency [10]: 18.8 µM (active) | Potency [11]: inactive | Potency [13]: inactive

CN(C)CCOC(c1ccccc1)c1ccccc1 (tested in a mixture with another compound)
Potency [1]: inactive | Potency [2]: inactive | Potency [6]: inactive

O=C(O)CCCCCCC(=O)O
Potency [1]: inactive | Potency [2]: inactive | Potency [3]: inactive | Potency [4]: inactive | Potency [6]: inactive | Potency [7]: inactive | Potency [13]: inactive | Potency [8]: inactive

COc1cccc(CCc2ccccc2OCC(CN(C)C)OC(=O)CCC(=O)O)c1 (stereo not given)
Potency [2]: inactive | Potency [3]: inactive | Potency [4]: inactive | Potency [12]: inactive | Potency [5]: inactive | Potency [6]: inactive | Potency [10]: inactive | Potency [11]: inactive | Potency [7]: inactive | Potency [13]: 19 µM (active) | Potency [8]: inactive

CC(=O)Oc1ccc(C2(c3ccc(OC(C)=O)cc3)Oc3ccccc3NC2=O)cc1
Potency [2]: inactive | Potency [3]: inactive | Potency [4]: inactive | Potency [12]: 16.8 µM (active) | Potency [5]: inactive | Potency [6]: inactive | Potency [7]: inactive | Potency [13]: inactive | Potency [8]: inactive

CCC(=O)OCCc1ccccc1
Potency [1]: inactive | Potency [2]: inactive | Potency [3]: inactive | Potency [12]: inactive | Potency [5]: inactive | Potency [6]: inactive | Potency [13]: inactive | Potency [8]: inactive

C=CCCCCCCC=C
Potency [1]: inactive | Potency [3]: inactive | Potency [4]: inactive | Potency [6]: inactive

O=Cc1ccc(F)cc1
Potency [1]: inactive | Potency [2]: inactive | Potency [3]: inactive | Potency [4]: inactive | Potency [6]: inactive | Potency [7]: inactive | Potency [13]: inactive | Potency [8]: inactive

CC(=O)Oc1ccc(C2(c3ccc(OC(C)=O)cc3)C(=O)Nc3ccccc32)cc1
Potency [1]: inactive | Potency [2]: inactive | Potency [3]: inactive | Potency [12]: 0.168 µM (active) | Potency [5]: inactive | Potency [6]: inactive | Potency [11]: inactive | Potency [7]: inactive | Potency [13]: 0.0425 µM (active)

CCCCOc1ccc(C(=O)CCN2CCCCC2)cc1
Potency [1]: inactive | Potency [12]: inactive | Potency [5]: inactive | Potency [6]: inactive | Potency [7]: inactive | Potency [13]: inactive

CCCCCCC(C)OC(=O)COc1nc(F)c(Cl)c(N)c1Cl (stereo not given)
Potency [2]: inactive | Potency [3]: inactive | Potency [4]: inactive | Potency [6]: inactive | Potency [10]: inactive | Potency [11]: inactive | Potency [13]: inactive

CCC(C)(C)c1cc(O)c(C(C)(C)CC)cc1O
Potency [2]: inactive | Potency [4]: inactive | Potency [12]: inactive | Potency [5]: inactive | Potency [11]: inactive | Potency [7]: inactive

CCCN(CCc1cccs1)[C@H]1CCc2c(O)cccc2C1
Potency [2]: inactive | Potency [3]: inactive | Potency [4]: inactive | Potency [12]: inactive | Potency [5]: inactive | Potency [6]: inactive | Potency [10]: inactive | Potency [11]: inactive | Potency [7]: 29.8 µM (active) | Potency [13]: inactive | Potency [8]: inactive

Clc1ccccc1CN1CCc2sccc2C1
Potency [1]: inactive | Potency [3]: inactive | Potency [4]: inactive | Potency [6]: inactive | Potency [13]: inactive

COc1ccc2sc(C(=O)Nc3nnn[nH]3)c(OC(C)C)c2c1
Potency [2]: inactive | Potency [12]: 27.2 µM (active) | Potency [5]: inactive | Potency [11]: inactive | Potency [7]: inactive | Potency [13]: 24.5 µM (active) | Potency [8]: inactive
